Experimental data reported in PubChem BioAssay (NCI).
About 79,000 compounds went through this panel and 15% of them were active in at least one assay; those are over-represented in the sample as a whole. Rule as the data show it: active = growth inhibition above about 70%; inactive = the rest.

Legend:
[1] = NCI Yeast Anticancer Drug Screen. Data for the rad50 strain (AID 155);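 also: 0% = growth of vehicle-only cultures of the same strain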; conditions: S. cerevisiae rad50 strain growth inhibition; at 50.0 µM; hits give high values
Procedure, shortened: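 Yeast carrying a defined DNA repair defect were exposed to test compounds, and growth was compared with vehicle-treated controls to give percent inhibition.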

[2] = NCI Yeast Anticancer Drug Screen. Data for the mec2-1 strain (AID 157); conditions: S. cerevisiae mec2-1 strain, at 50.0 µM, hits give high values
Procedure, shortened: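 Test agents were screened against the mec2-1 yeast strain, with defined DNA repair or cell cycle alteration. Growth was scored as inhibition against vehicle-only controls.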

[3] = NCI Yeast Anticancer Drug Screen. Data for the sgs1 mgt1 strain (AID 161);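 also: 0% = growth of cultures given vehicle only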; conditions: S. cerevisiae sgs1 mgt1 strain, at 50.0 µM, hits give high values
Procedure, shortened: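 Mutant yeast exposed to compound; growth scored against vehicle-only wells.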

[4] = NCI Yeast Anticancer Drug Screen. Data for the cln2 rad14 strain (AID 165);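 also: 0% = growth equal to vehicle treated cultures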; conditions: S. cerevisiae cln2 rad14 strain, at 50.0 µM, hits give high values
Procedure, shortened: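 Growth of compound-exposed yeast (cln2 rad14 genotype) measured and expressed as inhibition relative to vehicle.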

[5] = NCI Yeast Anticancer Drug Screen. Data for the bub3 strain (AID 167); conditions: S. cerevisiae bub3 mutant strain, at 50.0 µM, hits give high values
Procedure, shortened: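 Compounds were applied to a genetically altered yeast strain carrying a cell-cycle control defect. Growth inhibition was scored against vehicle-treated controls.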

[6] = NCI Yeast Anticancer Drug Screen. Data for the mlh1 rad18 strain (AID 175); conditions: S. cerevisiae mlh1 rad18 strain growth inhibition; at 50.0 µM; hits give high values
Procedure, shortened: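 In this whole-cell yeast screen, a strain with altered DNA damage repair is challenged with compound, and its growth is measured against matched vehicle-treated controls.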

Measured: growth inhibition

c1ccc2c(c1)NC(N1CCCCC1)=Nc1ncncc1-2
inactive: [1] 14.8% | [2] -8.15% | [3] 7.75% | [4] -15.1% | [5] -1.7% | [6] 2%

CCOC(=O)CC(=O)c1sc(SC)c(C#N)c1N
inactive: [1] -8% | [2] -9.6% | [3] -10.2% | [4] -2% | [5] 1.6% | [6] 1.6%

CC(C)(C)c1cc(C(=O)O)c2c(c1)C(=O)OC2(c1ccccc1)c1ccccc1C(=O)O (stereo not drawn)
inactive: [1] 29.1% | [2] 7.6% | [3] 5.6% | [4] 9.95% | [5] 8.75% | [6] 31.2%
